Screening results from PubChem.
GLP1R inv ag: acts as inverse agonist at human GLP-1 receptor | AID 624417 | actives 1.6% (n = 410,000) | HEK293 GLP-1R CRE-luciferase, luminescence, 24 h; GLP-1R form is constitutively active | P43220 | Potency, µM (doses to about 38.3 µM), inactives show top-dose activity change, negative = inhibition, actives largely listed as inhibitors; also: % is scaled to controls: 0 for no effect and ±100 for the full control effect; nearly all actives have a fitted effect of over 55% in size
Target sequence (P43220 whole entry, looked up): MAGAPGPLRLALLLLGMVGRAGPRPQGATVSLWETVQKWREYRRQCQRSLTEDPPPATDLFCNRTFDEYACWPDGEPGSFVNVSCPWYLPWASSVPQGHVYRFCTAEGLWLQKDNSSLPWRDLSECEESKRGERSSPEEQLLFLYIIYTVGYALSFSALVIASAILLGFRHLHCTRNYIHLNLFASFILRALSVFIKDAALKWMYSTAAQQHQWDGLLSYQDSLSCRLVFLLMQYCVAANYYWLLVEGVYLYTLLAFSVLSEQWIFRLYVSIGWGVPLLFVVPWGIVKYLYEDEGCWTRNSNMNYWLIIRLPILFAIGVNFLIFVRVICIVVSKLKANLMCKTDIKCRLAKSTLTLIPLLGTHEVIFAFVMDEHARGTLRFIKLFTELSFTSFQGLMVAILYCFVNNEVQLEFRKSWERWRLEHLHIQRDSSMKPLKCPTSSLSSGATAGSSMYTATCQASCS
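Inverse agonism was detected as reduced cAMP-driven luciferase luminescence after 24 h compound treatment. The cells were HEK293 clones expressing constitutively active human GLP-1R with the reporter. Reporter-only and GPR119 cell lines served as counterscreen controls.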
HEK293 tox: cytotoxicity in counter-screen for GLP-1R inverse agonists. actives 0.13% (n = 410,000). HEK293 cAMP-luciferase reporter cells, luminescence, 24 h. Potency, µM (top dose mostly 38.3 µM), inactives show at the top dose activity change, negative = inhibition, usual class: inhibitors. AID 624418;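 also: loss of luciferase light is scored as toxicity; % is scaled to controls: 0 for no effect and ±100 for the full control effect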
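Luminescence readout: signal drop marks cytotoxicity. Plated cells grew 12 h at 37 °C, 5% CO2, received 23 nL compound for 24 h, then got luciferase reagent, read after 12 min at RT.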
RGS4 inh: human RGS4 inhibition | P49798 | Transcreener GDP fluorescence polarization, RGS4-accelerated GTP hydrolysis | Potency, µM (titrated, usually from 114 µM), inactives show top-dose activity change, negative = inhibition, actives largely listed as inhibitors | actives 0.039% (n = 390,000) | AID 504845; also: % is scaled to controls: 0 for no effect and ±100 for the full control effect; nearly all actives have a fitted effect of over 75% in size
Target sequence (P49798 whole entry, looked up): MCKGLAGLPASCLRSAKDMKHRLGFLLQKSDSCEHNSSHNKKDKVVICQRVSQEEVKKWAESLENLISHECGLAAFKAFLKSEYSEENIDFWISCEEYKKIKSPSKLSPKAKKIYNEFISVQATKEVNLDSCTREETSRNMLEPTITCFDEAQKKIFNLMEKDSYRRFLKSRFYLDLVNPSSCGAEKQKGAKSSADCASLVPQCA
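MLSMR compounds (23 nl, pin-transferred) preincubated 10 min at room temperature with a 500nM (2x) first reagent, then RGS4 at 900nM (2x) plus Transcreener GDP mix added; fluorescence polarization (620/688 nm) read before and after 90 min at 30 °C.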
GLP-1R agonist: agonists of human GLP-1 receptor; P43220; HEK293 GLP-1R CRE-luciferase, luminescence, 4-6 h; cells express a hypersensitive GLP-1R form; Potency, µM (doses to about 45.6 µM), for inactives: top-dose activation, actives largely listed as activators; actives 0.007% (n = 380,000); also: % of control where 0% means no effect
PTHR1 agonist: PTHR1 (human) receptor agonism; Potency, µM (titrated, usually from 115 µM), inactives show at the top dose activation, actives largely listed as activators; AID 743266; Q03431; HEK293 GP2 PTHR1 cells, GloSensor cAMP luminescence, 1 h; actives 0.075% (n = 410,000); also: nearly all actives have a fitted effect of over 55% in size
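HEK-293-derived GP2 cells expressing PTHR1 and a GloSensor cAMP reporter, 3,000/well, plated overnight, given luciferin plus IBMX (each 0.5 mM as added) for 1 h at 37 °C, then compound for 1 h at 37 °C. Luminescence was read after 15 min at room temperature.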
Active calls of the source: *; i = inactive; ? = inconclusive; nt = not tested or not shown; ! = not active in a repeat; [ ] = remark or other dose. In the library only some 1.7% were active in any assay of this set; here they are far more common. Calls follow the shape of the dose curve; as a rule, active = well fitted curve in the direction sought with a large enough effect; inconclusive = small, poorly fitted or top-dose-only effect, or another doubt; inactive = no such curve, though single readings can be large; an effect the other way counts as inactive or inconclusive. Potency is read from the fitted curve at half-maximal effect.

SMILES	GLP1R inv ag	HEK293 tox	RGS4 inh	GLP-1R agonist	PTHR1 agonist
O=C(COc1ccccc1)N(Cc1ccco1)c1ccc(O)cc1	?	0%	9%	35%	-19%
Cc1ccc(C)c(CN2C(=O)c3ccccc3S(=O)c3ccc(C(=O)NCCCN4CCCC4)cc32)c1 (stereo not given)	?	-18%	5%	8%	i
CC(C)CNS(=O)(=O)c1ccc(CCC(=O)Nc2cc(Cl)ccc2Oc2ccccc2)cc1	13µM*	4%	-48%	3%	-8%
O=C(CN1C(=O)C(c2ccc(F)cc2)=NC12CCCC2)Nc1ccc(F)cc1	?	-7%	16%	-2%	-36%
Fc1ccc(OCCOCCN2CCCC2)cc1	16%	-6%	15%	3%	-9%
O=C1CSC(=S)N1Cc1cccnc1	2.8µM*	?	?	-25%	-28%[57.5 µM]
NC(=S)NCCC[C@H](N)C(=O)O	nt	nt	11µM*!	nt	nt
COCCCNc1ccn2nc(-c3cccc(Cl)c3)cc2n1	?	-4%	nt	4%	-89%
O=c1c2ccccc2nc(SCCN2CCOCC2)n1CCc1ccccc1	10µM*	8%	9%	26%	-21%
C=CC(=O)O	nt	nt	nt	5%	nt
Cc1cc(=O)n2c(nc3ccccc32)[nH]1	103%	17%	35%	12%	32µM*
COc1ccc(-c2nc3ccccc3c(C(=O)Nc3ccc(S(=O)(=O)Nc4cc(C)on4)cc3)c2C)cc1	5µM*	6%	-9%	-5%	-4%
CC(=O)Nc1c2c(nn1-c1cccc(Cl)c1)CS(=O)(=O)C2	15%	-13%	-1%	2%	i
[O-][n+]1nc2ccccc2c2ccccc21	63%	0%	-5%	12%	-13%
CCOc1ccc(OCCCC(=O)N(C)CC(=O)Nc2ccccc2Br)cc1	-24%	-2%	-21%	0%	-38%
COc1ccc(C(=O)NC(c2ccccc2Cl)c2cc(Cl)c3cccnc3c2O)cc1 (stereo not given)	1.8µM*	-8%	-9%	nt	i
COc1cc(/C=C/c2ccc3cccc(O)c3n2)cc(OC)c1OC	?	?	-9%	17%	i
O=C(C1COc2ccccc2O1)N1CCN(Cc2ccc3c(c2)OCO3)CC1 (stereo not given)	?	-2%	-6%	12%	i
Cn1c(=O)oc2cc(S(=O)(=O)N3CCC(C(=O)NCCc4ccccc4)CC3)ccc21	9%	-16%	9%	3%	-6%
O=C(c1cccs1)N1C[C@@H](O)[C@H](n2cc(-c3ccc(F)cc3)nn2)C[C@@H]1c1ccc(Cl)cc1	?	-21%	nt	1%	-15%
CCOc1ccc(/C=C/C(O)=C2/C(=O)N(C)C3(C)CC2c2ccccc2O3)cc1OC (stereo not given)	3.2µM*	-5%	-14%	10%	-35%
CN(C)C1(CNC(=O)C2CCN(S(=O)(=O)c3cc(Cl)ccc3Cl)CC2)CCCCC1	10µM*	?	5%	7%	-5%
Cc1cc(Cl)ccc1OC(C)C(=O)N1CCCN(C(=O)C(C)Oc2ccc(Cl)cc2C)CC1 (stereo not given)	5µM*	?	-1%[11.4 µM]	-25%	-13%
Cc1cc(=O)n(CC(=O)N2CCCCC2)c2c1c(C)nn2C	9%	1%	-14%	nt	i
Cn1nc(C(C)(C)C)cc1C(=O)N1CCCCC1c1cc(C(=O)Nc2cccc(C#N)c2)no1 (stereo not given)	10µM*	-1%	nt	0%	-35%
SMILES	GLP1R inv ag	HEK293 tox	RGS4 inh	GLP-1R agonist	PTHR1 agonist
CCCCN(CCCNC(=O)c1ccc(Sc2ccc(Cl)cc2)c(NC(C)=O)c1)c1ccccc1	?	-4%	-16%	nt	i
O=C(N/N=C/c1ccccc1)c1[nH]c2ccc(Br)cc2c1-c1ccccc1	-2%	-8%	15%	13%	i
Cc1nn(-c2ccccc2)c2nc(C3CC3)cc(C(=O)Nc3cccc(F)c3)c12	5.6µM*	-22%	-8%	nt	-15%
CCCCNCC1C(Oc2ccc(Cl)cc2)C(=O)N1c1ccccc1C (stereo not given)	10µM*	?	12%	3%	-9%
CCc1nc(-c2cc(S(=O)(=O)N3CCN(c4ccccc4)CC3)ccc2OC)no1	12%	0%	3%	nt	-20%
Cc1cccc(/C=N/Nc2ccc3ccccc3n2)c1	10µM*	?	-9%	-6%	-49%
Cc1ccc(OCC(=O)Nc2ccc(S(=O)(=O)N(C)C3CCN(C)CC3)cc2)c(C)c1	2.2µM*	-16%	3%	12%	i
COc1ccc(C(=O)NC(=S)Nc2ccccc2N2CCCCC2)cc1[N+](=O)[O-]	1.1µM*	?	-34%	9%	i
CCN(CC)CCCNC(=O)c1oc2ccc(S(=O)(=O)N3CC(C)CC(C)C3)cc2c1C (stereo not given)	1.4µM*	?	-2%	12%	i
Cc1cc(C)c2nc(N(CCCN(C)C)C(=O)c3ccc4c(c3)OCCO4)sc2c1	?	?	-7%	3%	-66%
Cc1ccc(-c2nc3ccc(Cl)cn3c2CC(C)(C)C)cc1	17%	10%	nt	-3%	-31%
CCCN(CC(=O)Nc1ccccc1OC)C(=O)c1ccc2[nH]c3c(c2c1)CC(C)CC3 (stereo not given)	10µM*	-7%	-29%	-21%	-21%
CN(C)CCCN(C(=O)C1=COCCO1)c1nc2ccc(Br)cc2s1	2µM*	?	-3%	0%	-4%
COc1ccc(CCNC(=O)C(CC(C)C)N2Cc3ccccc3C2=O)c(OC)c1OC (stereo not given)	-5%	-12%	-14%	nt	i
COc1cccc(CN(C)C[C@@H]2OCc3cnnn3CCCC(=O)N([C@@H](C)CO)C[C@H]2C)c1	15%	8%	nt	0%	-17%
O=C(CCC(=O)Nc1ccc(Cl)cc1Cl)N/N=C/c1ccc([N+](=O)[O-])o1	-9%	-20%	-37%	11%	-8%
CC1CC(C)CN(CC(=O)NNC(=O)COc2ccc(Cl)cc2)C1 (stereo not given)	?	6%	25%	-5%	i
O=C(NC12CC3CC(CC(C3)C1)C2)c1ccccc1O	5.6µM*	-16%	-11%	3%	-9%[57.5 µM]
CC1(C)Cc2c(sc(N)c2C#N)C(C)(C)N1	4%	-8%	-21%	9%	?
CCc1ccc(NC(=O)CSc2ccc(-c3cccs3)nn2)cc1	-2%	1%	19%	nt	i
